Compound activity: PubChem, several laboratories
CYP2C9 act = CYP2C9 (human) activation; P11712; recombinant CYP2C9, luciferin-H conversion, luminescence; active compounds read high; factor 1 = untreated enzyme, 0 = blocked; activation factor at 5 µM; hit rate 1.4% among 96,000; AID 1024;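 active = activation factor of 2 or more for CYP2C9 at a 5 µM dose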
CYP2C19 activ = increases human CYP2C19 enzyme activity; activation factor at 5 µM; recombinant CYP2C19, luciferin-H EGE luminescence; active compounds read high; 0 = fully inhibited enzyme, 1 = untreated enzyme; 96,000 tested, under 10 active; AID 1025;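 active = activation factor of at least 2 at 5 µM in the primary screen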
Target sequence (P33261 whole entry, looked up): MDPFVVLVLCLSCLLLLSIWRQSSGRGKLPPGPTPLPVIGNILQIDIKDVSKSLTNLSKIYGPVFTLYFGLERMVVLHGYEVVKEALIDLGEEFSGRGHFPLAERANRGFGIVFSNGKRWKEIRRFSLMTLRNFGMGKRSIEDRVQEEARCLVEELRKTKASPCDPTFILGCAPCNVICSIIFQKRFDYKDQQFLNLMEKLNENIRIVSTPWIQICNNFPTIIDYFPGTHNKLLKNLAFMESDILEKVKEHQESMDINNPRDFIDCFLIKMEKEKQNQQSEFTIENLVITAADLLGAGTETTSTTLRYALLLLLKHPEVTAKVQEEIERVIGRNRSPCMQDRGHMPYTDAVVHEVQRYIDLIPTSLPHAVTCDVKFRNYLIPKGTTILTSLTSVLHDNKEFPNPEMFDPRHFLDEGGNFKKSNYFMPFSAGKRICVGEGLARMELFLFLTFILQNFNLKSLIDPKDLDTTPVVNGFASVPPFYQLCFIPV
CYP2C19 inh = human CYP2C19 inhibition. P33261. CYP2C19 Supersomes, luciferin-H EGE luminescence, 30 min. inhibition, % at 5 µM. hit rate 21% among 96,000;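 active = CYP2C19 inhibition above a set limit at 5 µM in the primary screen, cut at about 50% in these data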
F-actin modifier = alters cytoskeleton assembly in HUVEC cells | HUVEC TNFa F-actin phalloidin imaging, high content | inhibition, % at 2 µM | hit rate 0.18% among 91,000;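 active = inhibition above the batch mean plus 3 SD and confirmed as a hit by visual image inspection, cut at about 30% in these data, passing the limit was not always enough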
CYP2C9 inh = blocks human cytochrome P450 2C9; P11712; CYP2C9 Supersomes, luciferin-H conversion, luminescence; inhibition, % at 5 µM; hit rate 20% among 96,000;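 active = blocking of liver enzyme CYP2C9 beyond about 50% at 5 µM, limit read from the data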
E-sel TNF inh = TNF alpha driven E-selectin expression inhibition. HUVEC TNFa-induced E-selectin immunofluorescence, high content. inhibition, % at 2 µM. hit rate 0.71% among 120,000. AID 1246;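 active = inhibition above the batch mean plus 3 SD, and confirmed as a hit on visual image review, cut at about 43% in these data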
Numbers stand for hits; – = inactive; · = no result given. A selection: hits, their analogues and other compounds. The true share with any hit is near 22%.

SMILES	CYP2C9 act	CYP2C19 activ	CYP2C19 inh	F-actin modifier	CYP2C9 inh	E-sel TNF inh
CSc1ccccc1NC(=O)c1ccc(Cl)s1	–	–	–	–	–	–
C=CC(=C)CC(NC)c1ccccc1 (configuration not stated)	–	–	–	–	–	·
S=c1[nH]nc(-c2cccs2)n1Cc1ccccc1	·	·	·	·	·	–
O=S(=O)(Nc1ccc2oc(-c3ccccc3)nc2c1)c1ccccc1	–	–	93	–	94	–
COc1ccc(/C=C/C(=O)NC(=S)N2CCN(C)CC2)cc1	·	·	·	·	·	–
O=C(NCc1ccccc1)c1cc2nc(C3CC3)cc(C(F)(F)F)n2n1	–	–	–	–	–	–
Cc1ccc(S(=O)(=O)N2CCN(C(=O)CCC(=O)OCC(=O)Nc3cccc(C#N)c3)CC2)cc1	–	–	77.7	–	75.0	–
COc1ccccc1N(CC(=O)Nc1cccnc1)S(C)(=O)=O	–	–	68	–	–	–
CCOc1ccccc1NC(=O)Cn1c(=O)n(CCC(=O)NC2CCCC2)c(=O)c2ccccc21	–	–	–	–	74	–
Cc1ccc(C)c(NC(=S)NC(NC(=O)Cc2cccc3ccccc23)C(Cl)(Cl)Cl)c1 (configuration not stated)	–	–	–	–	–	–
COc1ccccc1CNC(=O)CSc1nc(-c2ccccc2)cn1N	–	–	93	–	87	–
Cc1ccc(SCC(=O)Nc2cccc(NC(=O)c3ccco3)c2)cc1	–	–	–	–	72	–
Cn1nnnc1SCC(=O)Nc1ccc(Cl)cc1Cl	–	–	–	–	–	·
O=C(COC(=O)c1cccs1)c1ccc2c(c1)OCCO2	–	–	83.2	–	86.8	–
COCC(=O)N1CCCN(c2nc3c(C)cccc3cc2C#N)CC1	–	–	63.9	–	–	–
Cc1ccc2ncnc(NCCCCCC(=O)O)c2c1	·	·	·	·	·	–
O=C(Nc1ccccc1)N(C1=NCCCCS1)c1cccc2ccccc12	–	–	61.3	–	–	–
CCCc1cc(C(=O)Nc2cccnc2Cl)no1	–	–	–	·	–	–
COc1nc(Nc2ccc3c(c2)OCO3)nc(OC)n1	–	–	–	–	68	·
CCN(CC)S(=O)(=O)c1ccc2nnn(OCC(=O)Nc3cccc(C#N)c3)c2c1	–	–	94	·	97	–
COC(=O)c1ccc(CSc2nnc(-c3ccncc3)n2Cc2ccccc2)o1	–	–	87	76	74	–
COc1ccccc1-c1nc(C#N)c(N2CCN(c3ccccc3)CC2)o1	–	–	80	–	–	–
COc1ccccc1-c1csc(Cc2nnc3n2CCCCC3)n1	–	–	–	–	–	·
CC(=O)c1c(C)[nH]c(C(=O)Nc2cccnc2)c1C	–	–	–	–	52	–
Cc1ccc(SCCNC(=O)c2ccccc2)cc1	–	–	–	–	–	–
SMILES	CYP2C9 act	CYP2C19 activ	CYP2C19 inh	F-actin modifier	CYP2C9 inh	E-sel TNF inh
CS(=O)(=O)N(Cc1ccc(C(=O)Nc2ccccc2Sc2ccccc2)cc1)c1ccccc1	–	–	–	–	–	–
COc1cccc(OC)c1OCCCCn1cnc2ccccc2c1=O	·	·	·	·	·	–
COCCN(CC(=O)Nc1ccc(F)cc1)S(=O)(=O)c1ccc(S(=O)(=O)N2CCCC2)cc1	–	–	–	–	62.2	–
COc1ccc(-c2[nH]c(-c3ccc(F)cc3)nc2SCC(=O)NCc2ccco2)cc1OC	–	–	51	–	–	·
O=c1[nH]cnc2c1C1(CCCC1)Cc1ccccc1-2	–	–	88	–	–	–
O=c1oc2cc(O)ccc2c2c1CCCC2	2.6	–	–	–	–	–
CSc1cccc(NC(=O)c2nnn(Cc3ccccc3)c2N)c1	–	–	–	–	–	–
O=C(COC(=O)c1cccs1)NCc1ccc2c(c1)OCO2	–	–	77.5	·	69.4	–
O=c1c2cccnc2[nH]c(=S)n1CCCN1CCN(c2ccc(F)cc2)CC1	–	–	–	–	–	100
NC(=O)c1cnn2c1NC(c1ccc(F)cc1)CC2C(F)(F)F (configuration not stated)	–	–	62	·	54	–
COc1ccc(N2CCN(C3CC(=O)N(Cc4ccc(N5CCCC5=O)cc4)C3=O)CC2)cc1 (configuration not stated)	–	–	–	–	–	·
COC(=O)CNC(=O)COC(=O)c1cc(F)c(F)cc1Cl	–	–	–	–	–	–
Cc1ccc(-c2csc(NC(=O)c3cccc(S(=O)(=O)N4CCN(C)CC4)c3)n2)cc1	–	–	97	·	–	–
CN1CCN(C(=O)c2ccc3c(c2)OCCO3)CC1	·	·	·	–	·	–
Cc1cc(C)c(C#N)c(=N)o1	–	–	–	–	–	61.6
CCCn1c(SCc2ccon2)nc2ccccc2c1=O	–	–	85	–	83	–
C=CCNC(=O)c1onc(CSc2ccccc2)c1C(=O)O	–	–	–	–	–	–
CCOc1ccc(CCNC(=O)C2CCN(c3nnc(-n4cccc4)s3)CC2)cc1	–	–	–	–	–	·
CN(Cc1nc2ccccc2c(=O)[nH]1)Cc1nc2ccsc2c(=O)[nH]1	·	·	·	·	·	–
COc1ccc(-n2sc3c(c2=S)-c2cc(OC)ccc2NC3(C)C)cc1	–	–	–	–	81.6	–
CC1=CC(C)(C)[N+](C)(C)c2ccc(C)cc21	·	·	·	·	·	–
COc1ccc(N2CCN(C(c3ccccc3)c3nnnn3Cc3ccc(F)cc3)CC2)cc1 (configuration not stated)	–	–	63.8	–	–	–
CCCCOc1cccc(-c2cc(C(=O)NNC(=S)NCC)c3ccccc3n2)c1	–	–	–	–	–	–
COCCNC(=O)CCn1c(=O)oc2ccccc21	–	–	–	·	–	·
CC(C)(C)n1nc(-c2ccc(Cl)cc2)c2c(N)ncnc21	–	–	59	–	–	·
SMILES	CYP2C9 act	CYP2C19 activ	CYP2C19 inh	F-actin modifier	CYP2C9 inh	E-sel TNF inh
CC(C)CCNC(=O)Cn1c(=O)oc2cc(S(=O)(=O)N3CCc4ccccc43)ccc21	–	–	–	–	83	·
Cc1oc(-c2ccccc2Cl)nc1CN1CCCCC1CO (configuration not stated)	·	·	·	·	·	–
N#Cc1nc(-c2ccccc2Cl)oc1N1CCOCC1	–	–	–	–	–	–
Cc1nc(SCc2nnc(-c3ccc(Cl)cc3)o2)c2c3c(sc2n1)CCC3	–	–	–	·	–	·
C/C(=N\NC(=O)c1ccccc1)c1ccc(N2CCOCC2)cc1	–	–	–	–	–	–
COc1cccc(/C=N/n2c(N)c(S(=O)(=O)c3cccs3)c3nc4ccccc4nc32)c1	–	–	–	–	–	–
COC(=O)c1ccc(/C=N/NC(=O)c2cccc(F)c2)cc1	–	–	–	–	–	–
CCOC(=O)C1CCCN(C(=O)Cn2nc(Cc3cccnc3)c3ccccc3c2=O)C1 (configuration not stated)	–	–	–	–	–	–
O=C1C(=C2CCCCC2)SC(=S)N1Cc1ccco1	–	–	59.9	–	–	–
